Outcome data for 40 molecules are collected here from PubChem BioAssay (EPA / NIEHS).

Active and inactive are the calls of the source. How the source made its calls: active means hit-call score of the fitted dose curve at least 0.9, where 1 is the maximum; inactive means score below 0.9.

The nature of this experiment: APR_HepG2_MitoMass_1hr: Apredica 1-hour HepG2 Assay for Mitochondrial Mass (AID 2282674). The note with it: high-content imaging, actives raise or lower the signal. The protocol: APR_HepG2_1hr is a cell-based, multiplexed-readout assay that uses HepG2, a human liver cell line, with measurements taken at 1 hour after chemical dosing in a 384-well plate.APR_HepG2_MitoMass_1hr is one of 10 assay component(s) measured or calculated from the APR_HepG2_1hr assay. It is designed to make measurements of cell phenotype, a form of morphology reporter, as detected with fluorescence intensity signals by HCS Fluorescent Imaging technology.Data from the assay component APR_HepG2_MitoMass_1hr was analyzed into 1 assay endpoint. This assay endpoint, APR_HepG2_MitoMass_1hr, was analyzed with bidirectional fitting relative to DMSO as the negative control and baseline of activity. Using a type of morphology reporter, gain or loss-of-signal activity can be used to understand changes in the signaling. Furthermore, this assay endpoint can be referred to as a primary readout, because this assay has produced multiple assay endpoints where this one serves a signaling function. To generalize the intended target to other relatable targets, this assay endpoint is annotated to the cell morphology intended target family, where the subfamily is organelle conformation.
Cells were treated with dimethyl sulfoxide (DMSO) as a solvent control at a final concentration of 0.5% v/v or with compounds in DMSO with a resulting final DMSO concentration of 0.5% v/v. Compound treatment was done at concentrations of 0.39, 0.78, 1.56, 3.12, 6.24, 12.5, 25, 50, 100, and 200 uM in duplicate on each plate. Cells were treated with compounds for 1, 24, or 72 hr. Carbonyl […] m-chloro-phenylhydrazone (CCCP) and taxol were used as positive controls for mitochondrial function and cytoskeletal stability, respectively; DMSO served as the negative control for this experiment. Cells were fixed by the direct addition of 50 uL formaldehyde in Hank's Balanced Salt Solution (HBSS) to a final concentration of 3.7%. After incubation in the fixation medium for 30 min at room temperature (293-298 K), cells were rinsed twice with HBSS and treated with cell permeabilization buffer (16 uL of 0.5% Triton X-100) for 10 min at room temperature (293-298 K) before labeling. For mitochondrial membrane potential and mitochondrial measurements, pre-fixed cells were incubated with 50 uL of MitoTracker Red CMXRos (Invitrogen) at a concentration of 250 nM for 30 min before fixation. In the remaining cases, post-fixed cells were labeled by incubation with a multiplexed mixture of primary antibodies in HBSS for 60 min at room temperature (293-298 K) to detect immunoreactivity of c-Jun (1:500), phospho-histone H3 (1:100), phospho-histone H2A.x (1:200), p53 (1:400), alpha-tubulin (1:200) and Hoechst 33342 (2 ug/mL). Cells were labeled for multiplexed imaging on two separate plates: a) Hoechst 33342, MitoTracker Red, phospho-histone H3, and alpha-tubulin, and b) Hoechst 33342, phospho-histone H2A.x, and c-Jun. A final rinse with HBSS (50 uL) was performed before analysis. The primary and secondary antibodies for the proteins were phospho-histone H3 (rabbit anti-phospho-histone H3 and FITC-donkey anti-rabbit IgG), phospho-histone H2A.x (mouse anti-phospho-histone H2A.x and FITC-donkey anti-mouse IgG), c-Jun (rabbit anti-phospho-c-Jun and Cy3-donkey anti-rabbit IgG), p53 (sheep anti-p53 and Cy5-donkey anti-sheep IgG), alpha-tubulin (mouse anti-alpha-tubulin and Cy5-donkey anti-mouse IgG). These antibodies are available as the CellCiphr HepG2 assay kit (Millipore).Digital images of each well were captured using a Cellomics ArrayScan VTI (Thermo Scientific Cellomics) (0.8 NA objective, 0.63x optical coupler, and XF-93 filter set) at 20x magnification. The images were acquired using the autofocus feature of the ArrayScan instrument, which entails the following steps. First, the camera focuses on channel 1 (Hoechst 33342), where nuclei are identified. Second, a Z offset of 1 um is used for capturing mitochondria (MitoTracker Red). Third, a Z offset of -2 um is used for capturing the cytoskeleton (tubulin). […]
On to `CC(C)NC(=O)N1CC(=O)N(c2cc(Cl)cc(Cl)c2)C1=O`, for which the molecule was classed as inactive. With `Nc1c(Cl)c(F)nc(OCC(=O)O)c1Cl`, the result was inactive. Regarding `Cn1c(-c2ccccc2)cc(-c2ccccc2)[n+]1C`, the molecule was classed as inactive.

Take `CNC(=O)N(C)c1nnc(C(C)(C)C)s1`: the call was inactive. With `CCN(CC)C(=O)C(C)Oc1cccc2ccccc12` (stereo not given) the entry was “inactive”; with `N#Cc1c(Cl)cccc1Cl`, “inactive”.

`CC(C)C1(C)N=C(c2ncccc2C(=O)O)NC1=O` (stereo not given): the result was inactive.

Consider `CCOP(=O)(OCC)Oc1nc(Cl)c(Cl)cc1Cl`, for which the molecule was classed as inactive. For `Cc1cc(C)nc(Nc2ccccc2)n1`, the outcome was inactive.

Turning to `CS(=O)(=O)c1cc(C(F)(F)F)ccc1C(=O)c1cnoc1C1CC1`, the molecule was called inactive.

`Cc1c(COC(=O)[C@@H]2[C@H](/C=C(\Cl)C(F)(F)F)C2(C)C)cccc1-c1ccccc1`: the call was inactive. With `CC1(C)C(C=C(Cl)Cl)C1C(=O)OC(C#N)c1cccc(Oc2ccccc2)c1` (stereo not given) the entry was “inactive”. `O=C(Nc1ccccc1-c1ccc(Cl)cc1)c1cccnc1Cl`: the outcome was inactive.

Consider `CCN(CC)c1nc(C)cc(OP(=S)(OC)OC)n1`, for which the molecule was classed as inactive. With `CC(C)=CC1C(C(=O)OCc2coc(Cc3ccccc3)c2)C1(C)C` (stereo not given) the entry was “inactive”; with `CCOc1nc(C(Cl)(Cl)Cl)ns1`, “inactive”; with `COc1cc(OC)nc(NC(=O)NS(=O)(=O)c2ncccc2OCC(F)(F)F)n1`, “inactive”. With `CC1(C)CON(Cc2ccccc2Cl)C1=O` the entry was “inactive”; with `CC1(C)CCC(=Cc2ccc(Cl)cc2)C1(O)Cn1cncn1` (stereo not given), “inactive”; with `COC(=O)N(C(=O)N1CO[C@@]2(C(=O)OC)Cc3cc(Cl)ccc3C2=N1)c1ccc(OC(F)(F)F)cc1`, “inactive”. With `COC(=O)NC(=S)Nc1ccccc1NC(=S)NC(=O)OC` the entry was “inactive”. Consider `CCOC(=O)C(C)OC(=O)c1cc(Oc2ccc(C(F)(F)F)cc2Cl)ccc1[N+](=O)[O-]` (stereo not given), for which the call was inactive.

As to `CN=C=S`, the result was inactive.

With `CC(C)N1C(=O)c2ccccc2NS1(=O)=O`, the molecule was classed as inactive. In the case of `CCOc1nc(F)cc2nc(S(=O)(=O)Nc3c(Cl)cccc3Cl)nn12`, the molecule was called inactive. For the molecule `CS(=O)(=O)c1ccc(C(=O)C2C(=O)CCCC2=O)c([N+](=O)[O-])c1`, the outcome was inactive. On to `CC(C)N1C(=O)N(c2ccccc2)CSC1=NC(C)(C)C`, for which the outcome was inactive. `Cc1nc(N(C)C)nc(OC(=O)N(C)C)c1C`: the result was inactive. In the case of `COCc1cnc(C2=NC(C)(C(C)C)C(=O)N2)c(C(=O)O)c1` (stereo not given), the result was inactive. With `N#CN=C1SCCN1Cc1ccc(Cl)nc1` the entry was “inactive”; with `CCCCOCN(C(=O)CCl)c1c(CC)cccc1CC`, “inactive”; with `O=P(O)(O)CCCl`, “inactive”. In the case of `OC(c1ccc(Cl)cc1)(c1ccc(Cl)cc1)C(Cl)(Cl)Cl`, the outcome was inactive. With `CSC(=O)c1c(C(F)F)nc(C(F)(F)F)c(C(=O)SC)c1CC(C)C` the entry was “inactive”; with `COP(=S)(OC)SCn1nnc2ccccc2c1=O`, “inactive”; with `COC(=O)NS(=O)(=O)c1ccc(N)cc1`, “inactive”.

For the molecule `COCC(=O)N(c1c(C)cccc1C)C(C)C(=O)OC` (stereo not given), the result was inactive. For `C=C(C)CN(CC)c1c([N+](=O)[O-])cc(C(F)(F)F)cc1[N+](=O)[O-]` the value was “inactive”.

In the case of `CCC(C)n1c(=O)[nH]c(C)c(Br)c1=O` (stereo not given), the result was inactive. With `CC(C)(C)C(=O)C(Oc1ccc(Cl)cc1)n1cncn1` (stereo not given) the entry was “inactive”.
